The values below come from PubChem BioAssay.

Activity calls are given as the source filed them.

The target of assay [1] is Albumin (Bos taurus) (UniProt P02769). The experiment in a line: compounds binding labelled BSA control protein – biochemical, small-molecule microarray, Alexa647 label, 635/667 nm fluorescence, artefact control for SMM control protein annotation, profiling panel (AID 1118).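 Further: score merges 667 nm emission intensity and signal-to-noise per printed compound spot.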 The conditions noted are these: BSA-A647 binding, fluorescence 635 nm, higher = more signal.
The nature of assay [2]: probe aXIP binding to arrayed compounds – biochemical, NeuroSMM set, 635/667 nm fluorescence, primary screen (AID 1119).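 Further: probe is the protein aXip251-270 applied at 1 µg/mL to compound-printed slides; binding of probe to printed compounds measured as 667 nm fluorescence plus signal to noise.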 The conditions noted are these: small-molecule microarray, higher = more signal, called active from +8 up or from −8 down.
Assay [3] in a line: probe aNOTCH3 binding on compound microarray – biochemical, small-molecule microarray, 635/667 nm fluorescence, primary screen (AID 1120).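 Further: probe is a biotin-tagged antibody raised against NOTCH3 rather than NOTCH3 protein; score merges spot fluorescence near 667 nm with spot signal to noise.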 Conditions: higher = more signal.
Assay [4] can be described thus: probe aNOTCH2 binding on compound microarray – biochemical, small-molecule microarray, 635/667 nm fluorescence, primary screen (AID 1121).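 Further: score merges feature fluorescence read at 667 nm with its signal to noise.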 The conditions noted are these: higher = more signal.
The target in assay [5] is Carbonic anhydrase 2 (Homo sapiens) (UniProt P00918). Briefly: compounds binding carbonic anhydrase 2 – biochemical, small-molecule microarray, Alexa647-labelled CAII, profiling panel (AID 1122). The conditions noted are these: CAII-A647 binding fluorescence, higher = more signal.
Assay [6] in a line: COS7 lysate on small-molecule microarray, probe aHis, 635 nm (AID 1123).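 Further: z-score combines 667nm fluorescence intensity with signal-to-noise per printed compound spot.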 The conditions noted are these: COS7 cell lysate, fluorescence, higher = more signal.
A short description of assay [7]: probe aLAP1 signal on lysate-treated microarray – cell lysate, small-molecule microarray, COS7 lysate, primary screen (AID 1124).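 Further: lysate comes from COS7 cells expressing LAP1 and is applied at 0.3 µg/mL; score merges spot fluorescence near 667 nm with signal-to-noise over triplicate slides.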 Conditions: probe aLAP1, fluorescence, higher = more signal.
Assay [8] relates to Sam68 (KHDRBS1). The experiment in a line: compounds binding KHDRBS1 protein – biochemical, small-molecule microarray, 635 nm fluorescence, primary screen (AID 1125).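 Further: score merges 667 nm channel intensity with signal to noise over triplicate slides.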 The conditions noted are these: higher = more signal.
Assay [9] has as its system Chordin-like protein 2 (CHRDL2). The experiment in a line: compounds binding chordin-like 2 – biochemical, small-molecule microarray, 635 nm fluorescence, primary screen (AID 1126).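 Further: printed compound slides probed with Chrdl2 protein at 4 µg/mL for 1 h at 4 C; score merges 667 nm emission intensity with signal to noise over three replicate slides.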 Conditions: fluorescence 635 nm, higher = more signal.
Assay [10] addresses Concanavalin-A (Canavalia ensiformis) (UniProt P02866). The experiment in a line: compounds binding concanavalin A lectin – biochemical, small-molecule microarray, Alexa647 label, 635 nm, artefact control for SMM control protein annotation, primary screen (AID 1127).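 Further: z combines 667 nm emission intensity with signal-to-noise across three replicate slides.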 The conditions noted are these: ConA-A647 binding fluorescence, higher = more signal.
A short description of assay [11]: compounds binding Alexa647 anti-His antibody – biochemical, small-molecule microarray, 635 nm fluorescence, artefact control for SMM control protein annotation, primary screen (AID 1128).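 Further: score merges feature fluorescence with signal-to-noise for each printed compound spot.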 Conditions: higher = more signal.
For assay [12], the system named is Human papillomavirus type 1a E7 protein (residues 1-88). The experiment in a line: HPV1a E7 small-molecule binders, primary screen, biochemical, small-molecule microarray, residues 1-88, 635 nm (AID 1129). Conditions: small-molecule microarray binding, fluorescence 635 nm; higher = more signal.
Assay [13] addresses Focal adhesion kinase 1 (Homo sapiens) (UniProt Q05397). The experiment in a line: PTK2 protein binding on printed compound slides – biochemical, small-molecule microarray, 635/667 nm fluorescence, BSA, DTT, primary screen (AID 1130).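 Further: composite of spot emission at 667 nm and signal to noise over triplicate slides.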 Conditions: 635 nm fluorescence, higher = more signal.
The test system of assay [14] is Fibrinogen (Alexa647-labelled). Briefly: Alexa647-fibrinogen binding to printed small molecules – biochemical, small-molecule microarray, 635/667 nm fluorescence, artefact control for SMM control-protein annotation, profiling panel (AID 1131).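 Further: z-score merges 667 nm fluorescence with per-spot signal-to-noise over triplicate slides.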 The conditions noted are these: fibrinogen-A647 binding fluorescence, higher = more signal.
For assay [15], the target named is Follistatin (Homo sapiens) (UniProt P19883). The experiment in a line: FST protein binding to printed compounds – biochemical, small-molecule microarray, 635/667 nm fluorescence, primary screen (AID 1132). The conditions noted are these: 635 nm fluorescence, higher = more signal.
In assay [16] the target is Fibroblast growth factor 2 (Homo sapiens) (UniProt P09038). Briefly: basic fibroblast growth factor binding to printed compounds – biochemical, small-molecule microarray, 635/667 nm fluorescence, primary screen (AID 1133). Conditions: FGF2, fluorescence 635/667, higher = more signal.
A short description of assay [17]: JC-1 mitochondrial potential readout, lung cancer cells – cell-based, A549, JC-1 fluorescence, basal, 24 h, 100 nL, profiling panel (AID 1138).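 Further: A549 lung adenocarcinoma cells under basal conditions with no added stimulus; test concentration not given here.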 The conditions noted are these: higher = more signal.
Assay [18] concerns Lefty1. Briefly: Lefty1 protein binding to printed compounds – biochemical, small-molecule microarray, 635/667 nm fluorescence, primary screen (AID 1139). Conditions: fluorescence 635/667, higher = more signal.
The test system of assay [19] is wheat germ agglutinin (Triticum aestivum), Alexa647-labelled. Briefly: Alexa647-WGA lectin binding to printed small molecules – biochemical, small-molecule microarray, 635/667 nm fluorescence, artefact control for SMM control-protein annotation, profiling panel (AID 1140).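 Further: score merges 667 nm feature emission with signal to noise over triplicate slides.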 The conditions noted are these: WGA-A647 binding, 635 nm fluorescence, higher = more signal.
The target of assay [20] is Luciferin 4-monooxygenase (Photinus pyralis) (UniProt P08659). Briefly: inhibition of purified Photinus pyralis luciferase – biochemical, luminescence, purified enzyme, 2006 set, primary screen (AID 1141).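 Further: cell-free assay with purified firefly luciferase at 100 ng per well in PBS; test concentration not given here.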 Conditions: purified firefly luciferase, SteadyGlo luminescence, 30 min; higher = more signal, called active from +8 up or from −8 down.
Luciferin 4-monooxygenase (Photinus pyralis), sequence (P08659 whole entry, looked up): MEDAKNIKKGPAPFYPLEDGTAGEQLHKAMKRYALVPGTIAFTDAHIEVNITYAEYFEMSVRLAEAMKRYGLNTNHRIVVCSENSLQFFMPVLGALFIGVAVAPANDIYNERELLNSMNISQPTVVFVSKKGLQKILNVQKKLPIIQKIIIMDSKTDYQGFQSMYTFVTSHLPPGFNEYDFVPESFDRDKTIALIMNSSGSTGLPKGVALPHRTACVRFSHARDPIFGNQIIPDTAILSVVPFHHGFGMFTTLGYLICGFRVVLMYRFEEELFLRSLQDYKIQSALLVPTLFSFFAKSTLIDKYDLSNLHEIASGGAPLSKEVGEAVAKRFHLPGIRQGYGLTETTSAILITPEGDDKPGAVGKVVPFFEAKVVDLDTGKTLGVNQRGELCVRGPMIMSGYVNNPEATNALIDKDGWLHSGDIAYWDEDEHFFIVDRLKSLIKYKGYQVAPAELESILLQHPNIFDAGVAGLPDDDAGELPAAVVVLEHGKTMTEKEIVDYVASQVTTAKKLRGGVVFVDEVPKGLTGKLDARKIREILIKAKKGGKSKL

Fibroblast growth factor 2 (Homo sapiens), sequence (P09038 whole entry, looked up): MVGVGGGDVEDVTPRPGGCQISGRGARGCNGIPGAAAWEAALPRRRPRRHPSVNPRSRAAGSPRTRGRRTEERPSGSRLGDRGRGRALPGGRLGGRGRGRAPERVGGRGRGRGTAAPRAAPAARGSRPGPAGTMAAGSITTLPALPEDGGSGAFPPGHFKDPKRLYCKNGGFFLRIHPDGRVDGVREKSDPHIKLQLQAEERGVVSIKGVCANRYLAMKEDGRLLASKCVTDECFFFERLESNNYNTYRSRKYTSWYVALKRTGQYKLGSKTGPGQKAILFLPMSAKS
Concanavalin-A (Canavalia ensiformis), sequence (P02866 whole entry, looked up): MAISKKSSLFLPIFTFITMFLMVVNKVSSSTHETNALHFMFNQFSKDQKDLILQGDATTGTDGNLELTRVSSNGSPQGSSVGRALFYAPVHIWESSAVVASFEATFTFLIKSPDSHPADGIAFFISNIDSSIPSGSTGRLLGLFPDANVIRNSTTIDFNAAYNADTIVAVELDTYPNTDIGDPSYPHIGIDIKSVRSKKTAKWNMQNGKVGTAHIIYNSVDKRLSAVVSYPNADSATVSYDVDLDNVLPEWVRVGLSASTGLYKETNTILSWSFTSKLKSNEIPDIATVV
Albumin (Bos taurus), sequence (P02769 whole entry, looked up): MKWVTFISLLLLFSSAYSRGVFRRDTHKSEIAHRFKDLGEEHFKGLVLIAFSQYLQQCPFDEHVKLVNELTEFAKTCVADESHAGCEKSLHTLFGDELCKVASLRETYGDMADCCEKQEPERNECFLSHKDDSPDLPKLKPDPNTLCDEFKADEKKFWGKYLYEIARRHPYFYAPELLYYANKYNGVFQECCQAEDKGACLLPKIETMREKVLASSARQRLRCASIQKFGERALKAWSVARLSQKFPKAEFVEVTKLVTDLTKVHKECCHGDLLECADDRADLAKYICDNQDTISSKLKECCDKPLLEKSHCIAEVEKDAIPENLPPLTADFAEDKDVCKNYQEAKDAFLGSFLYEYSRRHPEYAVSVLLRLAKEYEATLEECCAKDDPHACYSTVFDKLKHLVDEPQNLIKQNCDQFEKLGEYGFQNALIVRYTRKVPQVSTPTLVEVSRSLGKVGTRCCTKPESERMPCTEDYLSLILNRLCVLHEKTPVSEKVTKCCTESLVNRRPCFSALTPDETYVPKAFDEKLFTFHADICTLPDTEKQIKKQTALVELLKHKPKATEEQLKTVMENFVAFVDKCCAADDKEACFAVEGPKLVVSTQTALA
Follistatin (Homo sapiens), sequence (P19883 whole entry, looked up): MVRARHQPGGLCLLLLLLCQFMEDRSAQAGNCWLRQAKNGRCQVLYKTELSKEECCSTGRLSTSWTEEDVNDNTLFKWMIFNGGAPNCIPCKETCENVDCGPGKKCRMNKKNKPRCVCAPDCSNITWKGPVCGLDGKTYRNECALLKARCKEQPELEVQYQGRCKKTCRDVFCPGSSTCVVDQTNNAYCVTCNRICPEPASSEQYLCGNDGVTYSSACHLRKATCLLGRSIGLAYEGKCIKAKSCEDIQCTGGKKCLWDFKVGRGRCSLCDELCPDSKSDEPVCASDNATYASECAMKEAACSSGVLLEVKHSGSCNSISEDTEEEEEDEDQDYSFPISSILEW
Focal adhesion kinase 1 (Homo sapiens), sequence (Q05397 whole entry, looked up): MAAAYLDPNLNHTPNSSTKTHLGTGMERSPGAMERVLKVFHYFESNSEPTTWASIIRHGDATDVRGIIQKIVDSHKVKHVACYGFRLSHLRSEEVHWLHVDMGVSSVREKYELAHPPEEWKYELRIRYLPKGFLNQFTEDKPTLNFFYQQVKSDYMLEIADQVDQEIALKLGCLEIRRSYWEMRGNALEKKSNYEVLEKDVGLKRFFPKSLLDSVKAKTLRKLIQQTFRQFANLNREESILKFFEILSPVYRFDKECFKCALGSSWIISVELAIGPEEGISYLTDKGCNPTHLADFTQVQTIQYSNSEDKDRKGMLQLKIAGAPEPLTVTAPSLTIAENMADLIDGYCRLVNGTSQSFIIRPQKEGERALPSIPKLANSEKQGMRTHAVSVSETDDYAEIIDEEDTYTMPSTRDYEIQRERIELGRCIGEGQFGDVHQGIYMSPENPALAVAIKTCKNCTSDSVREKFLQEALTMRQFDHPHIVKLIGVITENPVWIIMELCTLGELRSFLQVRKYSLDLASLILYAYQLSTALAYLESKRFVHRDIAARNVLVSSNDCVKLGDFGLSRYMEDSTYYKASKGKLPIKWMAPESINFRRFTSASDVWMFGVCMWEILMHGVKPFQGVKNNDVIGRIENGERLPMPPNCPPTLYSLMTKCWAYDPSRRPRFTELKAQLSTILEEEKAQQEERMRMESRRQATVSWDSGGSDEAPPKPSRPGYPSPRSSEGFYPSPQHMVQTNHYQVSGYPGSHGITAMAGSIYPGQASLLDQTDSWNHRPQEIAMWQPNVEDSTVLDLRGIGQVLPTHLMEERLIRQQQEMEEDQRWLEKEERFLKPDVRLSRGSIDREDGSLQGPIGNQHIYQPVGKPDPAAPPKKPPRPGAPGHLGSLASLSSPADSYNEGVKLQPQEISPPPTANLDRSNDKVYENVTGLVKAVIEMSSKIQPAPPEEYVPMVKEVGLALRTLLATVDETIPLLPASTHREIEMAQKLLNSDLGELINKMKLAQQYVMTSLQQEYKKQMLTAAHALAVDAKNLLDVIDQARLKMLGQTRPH

Take `CCCCC(=C=CC[C@H](O)c1ccccc1OCCO)C[C@H](O)c1cc(Cl)cc(Cl)c1O`: the composite z-score in [1] was 0.233; in assay [3], -0.0448; in assay [4] it was -0.175; in [5], 0.649; in [6], 0.499; in assay [7], 0.569. For the same molecule, the composite z-score is 0.811 in assay [8]; -0.473 in assay [9]; 0.907 in assay [10]; 1.02 in assay [11]; 0.955 in assay [12]; 0.305 in [13]. Besides, the composite z-score in assay [14] turned out to be 0.517; in [15], 0.698; in [16] it was 0.28; in assay [18], 0.249; in assay [19], 0.0162. Moreover, the composite Z-score in [2] was 0.45 (inactive). The z-score in [17] was -0.343; in [20] it was -1.27 (inactive).
As to `C=CC[C@]1(C(=O)O)N=C(c2ccc(OCCCO)cc2)O[C@H]1c1ccccc1CN=[N+]=[N-]`, the composite z-score is 0.659 in assay [1]; -0.0447 in [3]; -0.157 in [4]; 0.876 in assay [5]; 1.23 in assay [6]; -0.201 in [7]. Moreover, the composite z-score in [8] is -0.103; in [9], 0.0037; in [10] it was 0.0681; in assay [11], 0.518; in assay [12] it was -0.583; in [13], 0.174. The composite z-score in assay [14] was -0.276; in [15] it was 0.349; in assay [16] it was -0.39; in assay [18], -0.316; in [19] it was 0.184. For the same molecule, the composite Z-score in assay [2] is 0.168 (inactive). In addition, the z-score was 0.00796 in assay [17] and -0.893 (inactive) in assay [20].
As to `COCC1=C([C@H](O)CCc2ccccc2)[C@H](CO)[C@@H]2C(=O)N(Cc3ccccc3)C(=O)[C@@H]2C1`, the composite z-score in [1] is -0.103; in [3], -0.0456; in assay [4], -0.129; in assay [5], -0.0186; in assay [6], 0.0949; in assay [7] it was -0.102. Also, the composite z-score in assay [8] was -0.0322; in assay [9], 0.422; in assay [10], 0.0998; in assay [11], -0.219; in assay [12], -0.0814; in [13], 0.0916. The composite z-score in assay [14] was determined as 0.292; in [15], 0.444; in [16], 0.0451; in assay [18] it was 0.448; in assay [19], 0.131. Further, the composite Z-score in assay [2] is 0.0653 (inactive). In addition, the figures for the z-score in assay [17] and in assay [20] were 0.68 and 0.24 (inactive), respectively.
Turning to `COCCOC(=O)N1C(=O)[C@@]2(c3cc(C#CC4=CCCCC4)ccc31)[C@H](c1ccc(OCCO)cc1)N1[C@H](c3ccccc3)[C@H](c3ccccc3)OC(=O)[C@H]1[C@@H]2C(=O)Nc1nc2ccccc2s1`, the composite z-score in assay [1] is 0.539; in assay [3], 0.151; in assay [4] it was -0.0483; in [5], 0.154; in assay [6] it was 0.999; in [7] it was 0.664. Also, the composite z-score is 1.31 in assay [8]; 1.29 in [9]; 1.09 in assay [10]; 0.317 in assay [11]; 1.18 in assay [12]; 0.358 in assay [13]. In addition, the composite z-score stood at 0.929 in assay [14]; 1.19 in [15]; 0.571 in assay [16]; 0.982 in assay [18]; 0.53 in assay [19]. Also, in assay [2], the composite Z-score is 0.657 (inactive). In addition, the z-score in assay [17] is -2.19; in assay [20] it was -2.79 (inactive).
Regarding `CC(=O)n1cc(C(O)C2C=CC3C(=O)N(c4ccccc4)C(=O)C3N2Nc2ccc(C#N)cc2)c2ccccc21` (stereo not given), the composite z-score in assay [1] was 0.938; in [3] it was 0.307; in [4], 0.0753; in [5] it was 0.798; in [6], 2.7; in assay [7], 0.53. Besides, the composite z-score was 1.31 in assay [8]; -0.776 in assay [9]; 0.876 in assay [10]; 1.56 in [11]; 1.26 in [12]; 0.519 in assay [13]. In addition, the composite z-score in assay [14] was 0.893; in [15], 0.12; in assay [16], -0.856; in assay [18], -0.233; in assay [19], 1.38. Also, in assay [2], the composite Z-score was -0.187 (inactive). The z-score was 0.0139 in [17] and -0.985 (inactive) in assay [20].
